Consider 115 compounds from PubChem BioAssay AID488969 (Vanderbilt High Throughput Screening Facility, 2010).

The full ranking holds about 110,000 compounds; the median of “z-score” is about -0.1, and the highest 2% start at about 2. The full list was thinned out, with the highest values kept by preference. Calls of active or inactive are those of the source.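 How the source made its calls: active means z-score in the third read window above 3 or below -3; inactive means the rest.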

This assay deals with Metabotropic glutamate receptor 8 (Rattus norvegicus) (UniProt P70579). In words: rat mGluR8 modulators via GIRK flux, primary screen, cell-based, thallium flux, HTS (AID 488969). The conditions noted are these: HEK293 rat mGluR8, GIRK (G protein-gated inwardly rectifying potassium channel) thallium flux, FluoZin2; at 10 µM; stronger effect = higher value; submaximal glutamate (EC20) added with thallium.
Chain of Metabotropic glutamate receptor 8 (Rattus norvegicus) (P70579 whole entry, looked up): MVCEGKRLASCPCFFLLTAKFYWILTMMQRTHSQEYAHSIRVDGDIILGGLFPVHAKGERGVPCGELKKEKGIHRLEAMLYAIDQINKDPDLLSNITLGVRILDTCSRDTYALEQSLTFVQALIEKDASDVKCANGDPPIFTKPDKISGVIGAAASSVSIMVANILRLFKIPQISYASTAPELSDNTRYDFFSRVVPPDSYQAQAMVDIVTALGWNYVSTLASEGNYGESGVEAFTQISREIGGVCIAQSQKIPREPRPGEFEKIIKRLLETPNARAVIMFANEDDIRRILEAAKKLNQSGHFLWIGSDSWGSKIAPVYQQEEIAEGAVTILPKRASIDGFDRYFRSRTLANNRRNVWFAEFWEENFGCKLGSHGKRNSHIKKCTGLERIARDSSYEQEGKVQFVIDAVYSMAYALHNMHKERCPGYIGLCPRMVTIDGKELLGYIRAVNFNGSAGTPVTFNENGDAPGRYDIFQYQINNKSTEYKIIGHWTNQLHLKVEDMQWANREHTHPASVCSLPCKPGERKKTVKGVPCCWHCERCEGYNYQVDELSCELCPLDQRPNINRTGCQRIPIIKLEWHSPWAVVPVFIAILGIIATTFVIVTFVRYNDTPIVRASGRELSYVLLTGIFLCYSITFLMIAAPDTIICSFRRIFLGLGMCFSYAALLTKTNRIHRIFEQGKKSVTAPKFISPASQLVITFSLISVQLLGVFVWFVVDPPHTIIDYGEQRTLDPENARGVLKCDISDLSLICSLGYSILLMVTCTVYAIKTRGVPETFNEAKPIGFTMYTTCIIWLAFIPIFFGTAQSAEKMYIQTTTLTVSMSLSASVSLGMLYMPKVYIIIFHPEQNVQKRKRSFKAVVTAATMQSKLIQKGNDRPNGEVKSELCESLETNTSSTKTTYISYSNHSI
`C=CCNC(=O)/C(=C\c1ccc2c(c1)OCO2)NC(=O)c1ccc(Br)cc1` had a z-score of -0.116.
`Cc1cc(NC(=O)CSc2nc3ccsc3c(=O)n2NC(=O)c2ccccc2)no1`: the z-score is 3.32 (active).
In the case of `N/C(COc1cccc(C(F)(F)F)c1)=N\NC(=O)c1cccnc1Oc1ccccc1` it was -0.285.
The figure for `O=[N+]([O-])c1cc(Cl)cc(C2=NCCN2)c1` is 0.173; for `Cc1cc(NS(=O)(=O)c2ccc(NC(=S)NC(=O)c3ccc(F)cc3)cc2)no1` it is -0.0103; for `O=C(Nc1ccc2oc(-c3cccnc3)nc2c1)c1ccco1` it is -0.851.
As for `Cc1c(C2Nc3ccccc3C(=O)N2O)cnn1C` (stereo not given), the z-score was 0.189.
The figure for `Cc1cc(Cl)ccc1OCC(=O)Nc1ccccc1N1CCOCC1` is 2.81; for `O=C(NCCCn1ccnc1)Nc1cccc(Cl)c1` it is 0.583; for `O=c1[nH]cnc2scc(-c3ccc(-c4ccccc4)cc3)c12` it is 0.454.
In the case of `Cc1ccc(C(=O)NC(=S)N2CCN(c3ccc([N+](=O)[O-])cc3)CC2)cc1`, the z-score is 0.426.
In the case of `O=C(CNC(=S)NC(=O)c1ccco1)c1ccccc1` it was 6.42 (active).
The figure for `CN(Cc1nc2ccccc2c(=O)[nH]1)c1ccccc1` is -0.0308.
Regarding `CCCCSc1nnc(-c2cc3c(C(F)(F)F)nn(C)c3s2)n1C`, the z-score is -0.355.
In the case of `O=C(Oc1c(Cl)cc(Cl)c2cccnc12)N1CCOCC1`, the z-score is -0.0144.
For the compound `O=S(=O)(NCC1CCCO1)c1ccc(S(=O)(=O)N2CCc3ccccc3C2)cc1` (stereo not given), the z-score was 0.1.
In the case of `O=C(Nc1cccc(-c2cc3ccccc3oc2=O)c1)c1ccc(Br)o1` it was -0.101; in that of `COC(=O)c1ccccc1Oc1nc(Cl)cc(OC)n1`, -0.22; in that of `Cc1sc2nc(CN3CCCCC3)nc(Cl)c2c1C`, -0.502.
The figure for `c1ccc(COc2ccc(OCCCCN3CCCC3)cc2)cc1` is 0.565.
The figure for `CCCc1cc(-c2n[nH]c(=S)n2Cc2ccccc2)cs1` is 4.6 (active); for `NC(=O)CSc1nc(O)cc(=O)n1-c1ccccc1` it is 0.418; for `O=c1c2[nH]c3ccccc3c2ncn1C1CCCCC1` it is 0.256.
Take `COc1ccc(-c2nnc(NC(=O)c3ccc(S(=O)(=O)N4COCC4(C)C)cc3)o2)cc1`: the z-score was 1.22.
The figure for `N#C/C(=C\c1cccs1)C(=O)NCc1cccnc1` is -0.112; for `O=C(Nc1ncc(Cl)cn1)c1cccs1` it is 0.0318; for `C1=C(CCNCC2CC2)CCCC1` it is 0.204.
In the case of `Cc1ccc(NC(=O)c2cc(-c3ccccc3)nn2-c2ccccc2)c(Br)c1` it was 0.496; in that of `O=C(Nc1ccccc1N1CCCCC1)c1cccs1`, 0.223; in that of `CC(=O)c1ccc(OCCCC(=O)Nc2ccc(C)c(S(=O)(=O)N(C)C)c2)cc1`, 0.136.
The figure for `CC1CCc2c(sc(NC(=O)C(=O)NCc3ccco3)c2C#N)C1` (stereo not given) is 11.4 (active); for `COc1cccc(C(=O)NC(=S)N2CCN(c3ccc(C(F)(F)F)cc3[N+](=O)[O-])CC2)c1` it is 4.68 (active); for `CCOCCn1c(=NC(=O)c2cc3ccccc3oc2=O)sc2cc(S(N)(=O)=O)ccc21` it is -0.105.
`Cc1cc(OCC(=O)O)c2ccccc2n1` had a z-score of -0.146.
In the case of `Cc1cc(N2CCCCC2)nc(NCc2ccccc2)n1` it was 0.794; in that of `Cc1sc2nc(C(C)C)nc(SCC(=O)N3c4ccccc4CC3C)c2c1C` (stereo not given), 10.2 (active).
The figure for `O=C(CN(Cc1ccco1)C(=O)c1ccc(Cl)cc1)Nc1ccc(Cl)c(Cl)c1` is -0.0983.
The figure for `N=C1/C(=C/c2cccn2-c2cccc([N+](=O)[O-])c2)C(=O)N=C2SC=CN12` is -0.207; for `C/C(=N\NC(=O)c1cccc(F)c1)c1ccc(Br)s1` it is 7.29 (active).
For `COc1ccccc1OCCCCCc1c(C)n[nH]c1C`, the z-score was -0.151.
The figure for `Cc1c(NCc2cc(Cl)ccc2O)c(=O)n(-c2ccccc2)n1C` is -0.0479; for `CN1C(=O)NC(c2ccccc2)C2=C1CN(CCc1ccccc1)C2=O` (stereo not given) it is 0.0172.
In the case of `CCN=C1SCC(=O)N1c1ccc(OC)cc1` it was -0.307; in that of `CC1CCN(C(=O)CSc2nnc(CNC(=O)c3ccco3)o2)CC1`, 2.28; in that of `CCOC(=O)C1=C(C)NC(=O)NC1c1cccc(O)c1` (stereo not given), -0.126.
The figure for `CCCn1nnnc1NCc1cccn1C` is 1.98.
`CCCN1CCC(NC(=S)Nc2ccc(C(=O)OCC)cc2)CC1` gave a z-score of -0.26.
The figure for `CN(C(=O)Nc1ccc(Cl)cc1Cl)[C@H]1c2cc(Br)ccc2OC[C@H]1CO` is -0.211; for `Cc1[nH]n(-c2ccccc2)c(=O)c1C=Nc1cnc2ccccc2c1` it is 0.416; for `Cc1cc(N2CCCCC2)n2ncc(-c3ccccc3)c2n1` it is -0.231.
In the case of `O=C(COc1ccc(Cl)cc1)Nc1c(-c2cccs2)nc2ccccn12` it was -0.182.
In the case of `Brc1ccc(-c2cn3ccccc3n2)s1` it was -0.391; in that of `O=C(NCc1ccco1)c1sc2ccccc2c1Cl`, -0.649; in that of `Cc1nn(C(C)C(=O)N2CCCCC2)c(=O)c2c1sc1ccccc12` (stereo not given), -0.115.
Regarding `COc1ccccc1OCCCOc1c(C)cc(C)cc1Br`, the z-score amounted to -0.185.
In the case of `c1ccc2cc(CN3CCOCC3)ccc2c1` it was 0.71.
In the case of `Cc1ccc(-c2ccc(C(=O)O)[nH]2)cc1` it was 2.4.
In the case of `Cn1ccnc1SCC(=O)Nc1ccc(Oc2ccccc2)cc1` it was 2.29; in that of `CCOC(=O)c1c(CN(CC)CC)oc2cc(Br)c(O)cc12`, -1.27.
On to `Cc1c(NC(=O)C2CC=CCC2C(=O)O)c(=O)n(-c2ccccc2)n1C` (stereo not given), for which the z-score was found to be 2.16.
In the case of `COc1ccc(CCCC(=O)Nc2ccccc2F)cc1` it was 0.0152; in that of `O=C(COc1ccc(Br)cc1CO)Nc1ccccc1F`, -0.0395.
In the case of `CCC(C)n1c(=S)[nH]c2c(sc3ccc([N+](=O)[O-])cc32)c1=O` (stereo not given), the z-score was 9.11 (active).
The figure for `CC(=O)Nc1ccc(Oc2cc(C#N)c(C#N)cc2N2CCOCC2)cc1` is 0.123; for `O=C(Cc1ccccc1)Nc1nc(=O)c2ccccc2s1` it is 5.11 (active).
Take `Cc1cccc(NC(=O)c2cc(Cl)nc3ccccc23)c1`: the z-score is -0.228.
In the case of `NC(=O)NC(=O)CSc1nc(C2CCCCC2)n(-c2ccccc2)n1` it was -0.264.
The figure for `CC(=O)C1CCN(Cc2ccccc2)CC1` is -0.262; for `CC(C)CC(=O)Nc1nnn(C)n1` it is 0.332; for `COc1ccccc1/C=C/C(=O)NCC(=O)N/N=C/c1cccnc1` it is 0.376.
The figure for `O=C(COc1ccc(Br)cc1Br)NC(=S)N1CCCc2ccccc21` is 4.66 (active); for `CC1CCN(c2ccc(NC(=S)NC(=O)c3ccc(-c4cccc([N+](=O)[O-])c4)o3)cc2)CC1` it is -0.0494; for `CCOC(=O)CSc1cccc2cccnc12` it is 4.08 (active).
The compound `S=c1nc(-c2ccccc2)n(Cc2ccco2)c2c1CCCC2` had a z-score of 2.16.
The figure for `CN(C)CCSc1nc(-c2ccccc2)nc2c1COC(C)(C)C2` is -0.143.
Regarding `O=C(Nc1nc(=O)c2ccccc2s1)c1ccccc1`, the z-score is 14.9 (active).
The figure for `OCCN(Cc1ccccc1)Cc1ccc(C(F)(F)F)cc1` is -0.0102; for `Cc1ccc(OCC(=O)Nc2cccc(S(=O)(=O)N3CCCCC3)c2)c([N+](=O)[O-])n1` it is 0.216; for `O=C1C2C(c3ccccc3)C=CC(c3ccccc3)C2C(=O)N1CCCO` (stereo not given) it is -0.894.
The figure for `O=C(Nc1cccc(S(=O)(=O)N2CCCC2)c1)c1ccc2c(=O)n3c(nc2c1)CCCCC3` is -1.24; for `O=C(Nc1nc2c(Cl)cccc2s1)c1ccc(Br)o1` it is 0.452.
In the case of `Cc1c(C(=O)O)[nH]c2c1C(=O)CC(c1ccccc1)C2` (stereo not given) it was -0.21; in that of `C=CCNC(=S)N/N=C(\C)c1ccc(OC)cc1`, 2.03; in that of `Cc1cccc(OC(C)C(=O)N2CCCc3ccccc32)c1` (stereo not given), -0.141.
In the case of `COCC(=O)Nc1nc2ccc(C)cc2s1`, the z-score was found to be 0.0888.
The figure for `Nc1nc(SCC(=O)N2CCc3ccccc32)[nH]c(=O)c1-c1ccccc1` is 0.47; for `Cn1c(N2CCC(C(N)=O)CC2)nc2c1c(=O)n(Cc1cccc(Br)c1)c(=O)n2C` it is -1.26; for `CC(=O)c1ccc(OC(=O)C2CC(=O)N(c3cccc(C)c3)C2)cc1` (stereo not given) it is -1.58.
The figure for `O=C(CCC(=O)OCC(=O)c1ccc(Cl)cc1Cl)Nc1cccc2cccnc12` is 0.0344.
Consider `O=C(Cc1ccccc1)NC(=S)Nc1cc(C(F)(F)F)ccc1Cl`, for which the z-score came out at 0.00533.
In the case of `COC(=O)c1cc(C(=O)OC)cc(N2C(=O)CC(Sc3nc(C)cc(C)n3)C2=O)c1` (stereo not given) it was 0.178.
In the case of `CCOC(=O)C1=C(c2ccccc2)OC(N)=C(C#N)C1c1cccs1` (stereo not given) it was 0.288; in that of `CCOC(=O)c1c(NC(=O)CSc2nnc(C)c(=O)[nH]2)sc2c1CCCC2`, -0.522; in that of `Cc1nn2c3c(cnc2c1-c1ccccc1)C(=O)CCC3`, -0.149.
In the case of `Cc1cc(C(F)(F)F)nc(SCC(=O)NC2=NC(=O)C(C)S2)n1` (stereo not given) it was 0.475.
Turning to `CSc1ccc(/C=N/NC(=O)CNc2cccc3ccccc23)cc1`, the z-score is 0.3.
The figure for `COc1cccc2cc(C(=O)n3ccc(C)n3)c(=O)oc12` is -1.33; for `CC1CCc2nc(NC(=O)CN3CCOCC3)sc2C1` (stereo not given) it is -0.313.
In the case of `CNC(=O)CCCc1nc(-c2ccccc2Cl)no1` it was 0.0193.
The figure for `Cc1ccccc1N=C1NC(=O)CS1` is 0.516; for `CCOCCc1nnc(NC(=O)c2cccc(F)c2)s1` it is -0.243.
`COC(=O)c1c(NC(=O)COC(=O)c2ccc(C)s2)sc2c1CCCCC2`: the z-score was 0.122.
In the case of `O=C(NCc1cccs1)Nc1cccc(Cl)c1`, the z-score is 0.43.
In the case of `Cc1cc(C)cc(NS(=O)(=O)c2ccc(NC(=S)NC(=O)c3cccs3)cc2)c1` it was 0.901; in that of `CCNC(=O)C1CCCN1S(=O)(=O)c1ccc(OC)cc1` (stereo not given), 0.787.
In the case of `CNC(=O)c1c(N)sc2c1CCCCC2` it was 0.209; in that of `CCCCOc1c(Br)cc(/C=N/O)cc1OCC`, 2.8; in that of `O=C(O)CCCSCC(=O)Nc1ccccc1`, 0.633.
The figure for `CC(C)(C)NC(=O)c1nc2ccccc2s1` is 0.283.
On to `NNc1nnc(-c2ccccc2)c(-c2ccccc2)n1`, for which the z-score was -0.209.
The figure for `Cc1ccc2c(Cl)cc(Cl)c(OCC(=O)Nc3cccc(S(=O)(=O)N(C)C)c3)c2n1` is 0.415.
The figure for `CC(=O)Nc1ccc(S(=O)(=O)NC2(C(F)(F)F)NC(=O)N(C3CCCCC3)C2=O)cc1` (stereo not given) is -0.0965; for `Cc1ccc(N2C(=O)C(Cl)=C(N3CCOCC3)C2=O)cc1Cl` it is -0.0801.
The figure for `CCOc1ccc(CCNC(=O)C2CCN(C(=O)N(C)C)CC2)cc1OCC` is 0.862; for `CC(C)CC(=O)CN1C(=O)C2(OCCO2)c2ccccc21` it is 6.5 (active).
